Experimental data published in the supplement of paper PMC10646978.
± gives the standard deviation.

Assays:
Conditions in all cases: modulator concentration 10 µM
[1] = test system: RAW-Dual (murine macrophage reporter line); experiment: NF-kB reporter (SEAP) activity fold change vs agonist alone; higher = enhanced NF-kB activity
In short: (§1)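 Overnight stimulation with a PRR agonist followed pre-incubation for 1 hour at 37 °C with compound at 10 μM final. This was done in RAW-Dual murine macrophage reporter cells seeded at 50 000 per well in 384-well plates. NF-κB (SEAP, QUANTI-Blue absorbance at 620 nm) and IRF (Lucia luciferase, QUANTI-Luc luminescence) were read from the supernatant. Each reporter's fold change relative to the mean agonist-only control on the same plate was averaged over replicate plates.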

[2] = test system: RAW-Dual (murine macrophage reporter line); experiment: IRF reporter (Lucia luciferase) activity fold change vs agonist alone; higher = enhanced IRF activity
In short: as §1

[3] = test system: RAW-Dual (murine macrophage reporter line); experiment: viability score (confluency relative to resting cells, overnight) (fraction); higher = more viable, active = viable (0.7 or more)
In short: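 RAW-Dual macrophages in 384-well plates were incubated overnight with compound, final concentration 10 μM. Confluency images from IncuCyte were processed in IncuCyte software into two masks covering all imaged wells. The viability score is each well's confluency relative to resting cells, and a compound met the cutoff when both masks exceeded 70% of resting cells.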

[4] = agonist: CpG ODN 1826 0.5 ug/mL

Structure (SMILES) | NF-kB reporter [1, 4] | NF-kB reporter ([1]; agonist: LPS 0.1 ug/mL) | NF-kB reporter ([1]; agonist: MPLA […]) | IRF reporter ([2]; agonist: 3'3'-cGAMP 10 ug/mL) | IRF reporter ([2]; agonist: LPS 0.1 ug/mL) | IRF reporter ([2]; agonist: MPLA […]) | viability score [3]
CC(=O)Oc1ccc(C(=O)Nc2ccccc2Br)cc1 | 0.856 ± 0.068 | 1.01 ± 0.092 | 0.877 ± 0.066 | 0.953 ± 0.049 | 1.08 ± 0.2 | 0.904 ± 0.26 | 0.992 (active)
Clc1ccc(C2C=C(c3ccccc3)Nc3ncnn32)cc1 (configuration not stated) | 1.08 ± 0.11 | 0.939 ± 0.091 | 0.986 ± 0.057 | 0.886 ± 0.17 | 1.1 ± 0.097 | 0.945 ± 0.062 | 1 (active)
COc1ccc(N(CC(=O)Nc2ccccc2C(F)(F)F)S(C)(=O)=O)cc1 | 0.711 ± 0.14 | 0.672 ± 0.27 | 0.795 ± 0.17 | 0.723 ± 0.074 | 1.03 ± 0.14 | 0.962 ± 0.13 | 0.992 (active)
Cl.NCCCC[C@H](N)C(=O)O | 1.03 ± 0.31 | 0.949 ± 0.063 | 1.01 ± 0.064 | 0.867 ± 0.052 | 1.2 ± 0.14 | 1.12 ± 0.18 | 1.01 (active)
CCCCc1c(CCC)c(=N)c2ccccc2n1C.I | 0.992 ± 0.098 | 1.18 ± 0.091 | 1.56 ± 0.15 | 1.09 ± 0.048 | 1.67 ± 0.22 | 2.14 ± 0.32 | 1.01 (active)
Cc1cc(C)c(NC(=O)c2ccc(Oc3nccs3)cc2)c(C)c1 | 0.893 ± 0.039 | 1.12 ± 0.098 | 1.22 ± 0.18 | 0.844 ± 0.048 | 0.939 ± 0.21 | 1.06 ± 0.42 | 1.01 (active)
CCC(=O)N1c2ccccc2NC2=C(C(=O)CC(c3ccccc3Cl)C2)C1c1ccc(C)cc1 (configuration not stated) | 1.02 ± 0.17 | 0.983 ± 0.079 | 0.961 ± 0.15 | 0.837 ± 0.022 | 1.2 ± 0.17 | 1.23 ± 0.36 | 1.01 (active)
CCn1c(=O)c(-c2ccn[nH]2)cc2c(C)nc(N)nc21 | 0.877 ± 0.054 | 1.01 ± 0.093 | 1.17 ± 0.065 | 1.01 ± 0.048 | 1.33 ± 0.23 | 1.45 ± 0.53 | 1 (active)
Cc1ccc(CC(=O)N2CCNC(=O)C2(C)C)cc1C | 1.08 ± 0.11 | 1.07 ± 0.1 | 0.989 ± 0.031 | 0.865 ± 0.042 | 0.941 ± 0.044 | 0.87 ± 0.085 | 0.999 (active)
O=C(O)CCCNc1c(C(=O)Nc2ccc(Cl)cc2)cc([N+](=O)[O-])cc1[N+](=O)[O-] | 0.817 ± 0.065 | 0.813 ± 0.057 | 0.942 ± 0.049 | 0.629 ± 0.022 | 1.11 ± 0.12 | 1.42 ± 0.24 | 0.511 (inactive)
O=C(CC1CC1)N1CCN(c2cc(C(F)(F)F)ncn2)CC1 | 0.929 ± 0.04 | 0.963 ± 0.081 | 1.29 ± 0.13 | 1.04 ± 0.091 | 1.04 ± 0.18 | 1.01 ± 0.43 | 1.01 (active)
O=C(NCC1(O)CCc2ccccc2C1)c1cccc(C(F)(F)F)c1 (configuration not stated) | 0.848 ± 0.041 | 0.939 ± 0.1 | 0.957 ± 0.054 | 0.989 ± 0.045 | 1.09 ± 0.26 | 1.12 ± 0.43 | 0.994 (active)
O=C(Nc1ccc(F)c(F)c1)c1ccnc(OCC2CCOCC2)c1 | 1.15 ± 0.07 | 0.969 ± 0.084 | 0.908 ± 0.046 | 0.856 ± 0.051 | 1.16 ± 0.14 | 1.26 ± 0.36 | 0.995 (active)
CC(=O)N1CC(c2ccc(OC(C)C)cc2)CC1=O (configuration not stated) | 1.07 ± 0.23 | 1.04 ± 0.084 | 0.961 ± 0.088 | 1.05 ± 0.03 | 1.22 ± 0.15 | 1.36 ± 0.16 | 0.999 (active)
C=CCn1c(SCC(=O)NCCN2CCOCC2)nc2sc3c(c2c1=O)CCC3 | 0.99 ± 0.079 | 1.05 ± 0.069 | 0.852 ± 0.068 | 1.02 ± 0.081 | 1.48 ± 0.11 | 0.984 ± 0.083 | 1.01 (active)
COc1ccc(C=CC(=O)Nc2ccc([N+](=O)[O-])cc2)cc1Br | 1.06 ± 0.17 | 0.991 ± 0.14 | 0.905 ± 0.11 | 0.996 ± 0.044 | 1.28 ± 0.18 | 1.43 ± 0.42 | 1.01 (active)
Cc1[nH]c2ccc(Br)cc2c(=O)c1CN1CCOCC1 | 1.06 ± 0.062 | 0.995 ± 0.11 | 0.972 ± 0.027 | 1.01 ± 0.073 | 0.973 ± 0.1 | 0.937 ± 0.16 | 0.995 (active)
CCOC(=O)C1=C[C@]2(CC)CCCN3CCc4c(n1c1ccccc41)[C@@H]32 | 0.825 ± 0.057 | 0.946 ± 0.077 | 0.994 ± 0.07 | 0.998 ± 0.045 | 1.21 ± 0.15 | 1.4 ± 0.46 | 0.949 (active)
Cc1cc(CNC(=O)CCc2ccc(S(C)(=O)=O)cc2)c(C)o1 | 1.24 ± 0.44 | 1.03 ± 0.084 | 1.04 ± 0.066 | 0.928 ± 0.046 | 0.97 ± 0.18 | 1 ± 0.11 | 0.999 (active)
CCS(=O)(=O)O.COC(=O)c1ccc2c(c1)NC(=O)/C2=C(\Nc1ccc(N(C)C(=O)CN2CCN(C)CC2)cc1)c1ccccc1 | 0.115 ± 0.027 | 0.886 ± 0.044 | 2.23 ± 0.18 | 0.036 ± 0.002 | 0.177 ± 0.025 | 0.241 ± 0.028 | 0.839 (active)
CC(C)Nc1cc(-c2c[nH]c(C(=O)N[C@H](CO)c3cccc(Cl)c3)c2)c(Cl)cn1 | 0.208 ± 0.012 | 0.0734 ± 0.0045 | 0.158 ± 0.01 | 0.677 ± 0.022 | 1.46 ± 0.12 | 0.62 ± 0.093 | 0.742 (active)
CN1CCN(CCCN2c3ccccc3Sc3ccc(S(=O)(=O)N(C)C)cc32)CC1 [Prestw-149] | 0.413 ± 0.053 | 0.958 ± 0.052 | 1.82 ± 0.044 | 0.936 ± 0.051 | 0.851 ± 0.078 | 1.55 ± 0.16 | 0.149 (inactive)
C=CCNc1oc(Cc2cccc3ccccc23)nc1C#N | 0.818 ± 0.039 | 1.04 ± 0.091 | 1.13 ± 0.062 | 0.731 ± 0.036 | 1.16 ± 0.25 | 1.28 ± 0.4 | 0.952 (active)
Cc1ccc(C2(c3ccc(C)cc3)CC2C(=O)Nc2ccccc2)cc1 (configuration not stated) | 0.728 ± 0.079 | 0.905 ± 0.12 | 1.51 ± 0.071 | 0.541 ± 0.031 | 0.835 ± 0.12 | 0.654 ± 0.12 | 0.992 (active)
c1ccc(CCn2c(COc3ccccc3)nc3ccccc32)cc1 | 1.01 ± 0.16 | 0.987 ± 0.13 | 1.16 ± 0.16 | 1.21 ± 0.043 | 1.24 ± 0.16 | 1.34 ± 0.29 | 1.01 (active)
Cc1cc(=O)nc(SCCc2ccccc2)[nH]1 | 1.13 ± 0.11 | 1.27 ± 0.082 | 1.15 ± 0.041 | 0.952 ± 0.079 | 1.06 ± 0.053 | 1.2 ± 0.091 | 0.687 (inactive)
